From PubChem BioAssay AID1159580 (chemical genetic matrix, 2015)
The campaign covered roughly 5,500 compounds. About 2,000 (36%) were called active. Inconclusive results (about 18%) are left out. Rule as the data show it: active = normalized growth mostly below about 0.91 (no sharp cut-off); inconclusive = no clear call, values can overlap the other calls; inactive = mostly above about 0.92. The list shows a part of the results.

Test: chemical genetic growth profiling, strain panel (AID 1159580);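 also: tested at 20 µM; growth read once vehicle control cultures reached saturation at 30 °C; 1 = growth at the plate median or of vehicle wells; lower values mean less growth of the strain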
Conditions: S. cerevisiae deletion strains, growth OD

Measured: normalized growth

CC1=CCCC2C1(C)CCC(C)C2(C)CC/C(C)=C/C[n+]1cn(C)c2c(N)ncnc21 (centres undefined)
active: locus YAL026C, strain drs2, active compounds read low 0.838 | locus YDR137W, strain rgp1, active compounds read low 1.17 [resistant] | locus YDR392W, strain spt3, active compounds read low 0.452 | locus YER155C, strain BEM2 (second series), active compounds read low 0.644 | locus YNL071W, strain lat1, active compounds read low 0.863 | locus YOR290C, strain snf2, active compounds read low 0.844
inactive: locus YAL021C, strain ccr4, active compounds read low 0.944 | locus YAL030W, strain snc1, active compounds read low 0.986 | locus YBL061C, strain skt5, active compounds read low 1.01 | locus YBR009C, strain hhf1, active compounds read low 0.928 | locus YBR023C, strain chs3, active compounds read low 0.978 | locus YBR171W, strain sec66, active compounds read low 0.977 | locus YBR231C, strain swc5, active compounds read low 0.973 | locus YBR279W, strain paf1, active compounds read low 0.96 | locus YCL011C, strain gbp2, active compounds read low 0.943 | locus YCL016C, strain dcc1, active compounds read low 0.932 | locus YCL069W, strain vba3, active compounds read low 0.961 | locus YCR088W, strain abp1, active compounds read low 0.991 | locus YDL005C, strain med2, active compounds read low 0.984 | locus YDL040C, strain nat1, active compounds read low 0.991 | locus YDR001C, strain nth1, active compounds read low 0.976 | locus YDR069C, strain doa4, active compounds read low 1.01 | locus YDR159W, strain sac3, active compounds read low 1.06 | locus YDR195W, strain ref2 0.992 | locus YDR297W, strain sur2, active compounds read low 0.996 | locus YDR334W, strain swr1, active compounds read low 0.988 | locus YDR335W, strain msn5, active compounds read low 0.955 | locus YEL003W, strain gim4, active compounds read low 0.955 | locus YEL037C, strain rad23, active compounds read low 0.987 | locus YEL061C, strain CIN8 (second series), active compounds read low 0.976 | locus YER015W, strain faa2, active compounds read low 0.963 | locus YER016W, strain bim1, active compounds read low 0.994 | locus YER111C, strain swi4, active compounds read low 0.984 | locus YFR010W, strain ubp6, active compounds read low 0.996 | locus YGL167C, strain pmr1, active compounds read low 0.976 | locus YGL173C, strain kem1, active compounds read low 0.993 | locus YGL227W, strain vid30, active compounds read low 0.985 | locus YGL240W, strain doc1, active compounds read low 0.971 | locus YGL253W, strain hxk2, active compounds read low 0.976 | locus YHR013C, strain ard1, active compounds read low 0.917 | locus YHR027C, strain rpn1, active compounds read low 1 | locus YHR030C, strain SLT2, active compounds read low 0.946 | locus YHR079C, strain IRE1, active compounds read low 0.951 | locus YHR142W, strain chs7, active compounds read low 0.881 | locus YJL092W, strain hpr5, active compounds read low 0.982 | locus YJL095W, strain BCK1 (second series), active compounds read low 1.01 | locus YJL095W, strain BCK1, active compounds read low 0.971 | locus YJL115W, strain asf1, active compounds read low 0.978 | locus YJL129C, strain trk1, active compounds read low 1 | locus YJL154C, strain vps35, active compounds read low 0.983 | locus YJL164C, strain tpk1, active compounds read low 0.935 | locus YJL166W, strain qcr8, active compounds read low 0.963 | locus YJL187C, strain SWE1, active compounds read low 0.991 | locus YJR066W, strain TOR1, active compounds read low 0.94 | locus YKL160W, strain elf1, active compounds read low 0.929 | locus YKR026C, strain gcn3, active compounds read low 1.01 | locus YKR091W, strain srl3, active compounds read low 0.977 | locus YLL001W, strain dnm1, active compounds read low 0.908 | locus YLL026W, active compounds read low 0.984 | locus YLL041C, strain sdh2, active compounds read low 0.987 | locus YLR027C, strain aat2, active compounds read low 0.986 | locus YLR113W, strain HOG1, active compounds read low 0.891 | locus YLR221C, strain rsa3, active compounds read low 1.02 | locus YLR258W, strain gsy2, active compounds read low 0.969 | locus YLR262C, strain YPT6 (second series), active compounds read low 1.03 | locus YLR320W, strain mms22, active compounds read low 1 | locus YLR342W, strain FKS1, active compounds read low 0.919 | locus YLR357W, strain rsc2, active compounds read low 0.929 | locus YLR370C, strain arc18, active compounds read low 0.961 | locus YLR384C, strain iki3, active compounds read low 0.995 | locus YML120C, strain ndi1, active compounds read low 0.931 | locus YMR058W, strain fet3, active compounds read low 0.982 | locus YMR125W, strain sto1, active compounds read low 0.936 | locus YMR129W, active compounds read low 0.995 | locus YMR205C, strain PFK2, active compounds read low 0.925 | locus YMR231W, strain pep5, active compounds read low 1.02 | locus YNL183C, strain NPR1, active compounds read low 0.968 | locus YNL209W, strain ssb2, active compounds read low 0.932 | locus YNL248C, strain rpa49, active compounds read low 0.98 | locus YNL322C, strain KRE1 (second series), active compounds read low 0.996 | locus YNR049C, strain mso1, active compounds read low 0.992 | locus YOR001W, strain rrp6, active compounds read low 1.01 | locus YOR070C, strain gyp1, active compounds read low 0.988 | locus YOR080W, strain dia2, active compounds read low 1 | locus YOR083W, strain WHI5, active compounds read low 0.908 | locus YOR106W, strain vam3, active compounds read low 0.883 | locus YOR231W, strain MKK1, active compounds read low 0.937 | locus YOR265W, strain rbl2, active compounds read low 0.981 | locus YOR270C, strain vph1, active compounds read low 0.95 | locus YPL051W, strain arl3, active compounds read low 0.942 | locus YPL078C, strain atp4, active compounds read low 0.896 | locus YPL106C, strain sse1, active compounds read low 0.973 | locus YPL240C, strain hsp82, active compounds read low 0.996 | locus YPL256C, strain CLN2, active compounds read low 0.939
